The panel holds about 83,000 compounds, 20% with a hit somewhere; the sample as a whole holds those more often.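 96-well plates, one dose, 48 hours. Percent growth reported; active if below 10.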 Active and inactive are the calls of the source.
How the values were obtained:
Assay in all cases: NCI-60 one-dose screen, 48 h (100 = growth as untreated, 0 = no growth, -100 = all killed)
Details in all cases: 10 µM unless noted
[1] = system: HCT-15 colon
[2] = system: HT29 colon
[3] = system: SNB-75 CNS
[4] = system: SNB-19 CNS
[5] = system: U251 CNS
[6] = system: PC-3 prostate
[7] = system: SK-MEL-5 melanoma
[8] = system: UACC-62 melanoma
[9] = system: LOX IMVI melanoma
[10] = system: SK-MEL-28 melanoma
[11] = system: SK-MEL-2 melanoma
[12] = system: SN12C renal
[13] = system: TK-10 renal
[14] = system: ACHN renal
[15] = system: CAKI-1 renal
[16] = system: A498 renal
[17] = system: CCRF-CEM leukemia
[18] = system: MOLT-4 leukemia
[19] = system: EKVX NSCLC
[20] = system: UO-31 renal

Measured: growth

c1ccc(OCc2nnc(-c3ccc(Oc4ccccc4)cc3)o2)cc1
inactive: [1] 103% | [2] 103% | [3] 98.5% | [4] 103% | [5] 95.4% | [6] 78.9% | [7] 100% | [8] 90.9% | [9] 102% | [10] 116% | [11] 91.4% | [12] 99% | [13] 103% | [14] 92.9% | [15] 97.1% | [16] 111% | [17] 96.7% | [18] 87.6%

CNCCCC12CCC(c3ccccc31)c1ccccc12
inactive: [1] 95.4% | [2] 60.4% | [3] 60.2% | [4] 91.5% | [5] 81.1% | [6] 71.9% | [8] 90.9% | [9] 79.6% | [10] 87.4% | [11] 100% | [19] 87.9% | [12] 73.4% | [20] 58% | [13] 80.2% | [14] 80.6% | [15] 83.4% | [16] 93.7% | [17] 84.7% | [18] 89.6%

CCCCCCn1c(-c2ccc(C(=O)O/N=C(\N)c3ccc4ccccc4c3)cc2)nc(-c2ccccc2)c1-c1ccccc1
active: [9] -88.6% | [20] -85.4% | [14] 0.0407%
inactive: [1] 49.3% | [2] 74.5% | [3] 16% | [4] 68.9% | [5] 50.2% | [6] 51.3% | [8] 61.1% | [10] 72.9% | [11] 88.6% | [19] 18% | [12] 45.6% | [13] 47.4% | [15] 33.9% | [16] 51.4% | [17] 18.5% | [18] 41.2%

COc1cc(/C=C/C(=O)/C=C/c2cc(OC)c3c(c2OC)OCO3)c(OC)c2c1OCO2
inactive: [1] 31.9% | [2] 68.5% | [3] 33.4% | [4] 55.4% | [5] 11.5% | [6] 41% | [8] 25.5% | [9] 32.9% | [10] 55.6% | [11] 28.1% | [19] 87.7% | [12] 30.4% | [20] 57.3% | [13] 12.9% | [14] 25.5% | [15] 29.7% | [16] 43% | [17] 26.5% | [18] 18.7%

COc1ccc(/C=N/Nc2cc(=O)[nH]c3ccc(Cl)cc23)cc1
active: [2] 3.92%
inactive: [1] 39.5% | [3] 99% | [4] 85.8% | [5] 28.9% | [6] 59.1% | [8] 77.3% | [9] 37.2% | [10] 87.2% | [11] 48.8% | [19] 63.8% | [12] 62.3% | [20] 94.7% | [13] 12.5% | [14] 72.7% | [15] 86.2% | [16] 80.7% | [17] 38.2% | [18] 30.4%

CCOC(=O)CC1C(COC(=O)NC)OC(n2cnc3c(NC(=O)Nc4ccccc4)ncnc32)C1O[Si](C)(C)C(C)(C)C (stereo not drawn)
active: [2] 8.8%
inactive: [1] 52.2% | [3] 45.4% | [4] 99.1% | [5] 52% | [6] 32.4% | [8] 65.1% | [9] 48.6% | [10] 71.9% | [11] 60% | [19] 67.5% | [12] 34.8% | [20] 41.9% | [13] 87.7% | [14] 25.8% | [15] 60.8% | [16] 77.4% | [17] 57.4% | [18] 34.3%

C=C1C(=O)O[C@H]2[C@H]1CC/C(COC(=O)CCC(=O)NCCOCCOCC(=O)Nc1ccc(OC)c(C(N)=O)c1O)=C\CC[C@@]1(C)O[C@@H]21
inactive: [1] 92.3% | [2] 101% | [3] 95.6% | [4] 99% | [5] 94.9% | [6] 101% | [8] 89.2% | [9] 87.7% | [10] 93.2% | [11] 89.7% | [19] 94.4% | [12] 92.7% | [20] 92% | [13] 96% | [14] 87.3% | [15] 81.2% | [16] 101% | [17] 53.7% | [18] 97.1%

COc1ccc(-c2cc3c4c(nc5ccccc5c4c2)CC(c2cc(OC)c(OC)c(OC)c2)O3)cc1 (stereo not drawn)
active: [3] -30% | [20] -26.3% | [13] 7.8% | [14] -46% | [15] 1.26%
inactive: [1] 45.6% | [2] 45.2% | [4] 40.1% | [5] 54.8% | [6] 52.3% | [8] 52% | [9] 38.4% | [10] 44% | [11] 66.3% | [19] 65% | [12] 32.3% | [16] 70.4% | [17] 99.1% | [18] 102%

CN(C)CCCNc1nc2ccccc2c2c(=O)c3cc(F)ccc3sc12
inactive: [1] 17.7% | [3] 65.6% | [4] 68.4% | [5] 28.5% | [6] 50.2% | [11] 87.3% | [19] 66.3% | [12] 61.2% | [20] 24.9% | [13] 59.7% | [14] 21.5% | [16] 26.6%
active: [2] 4.32% | [8] -53.8% | [9] -95% | [10] -42.4% | [15] 8.81% | [17] 10% | [18] -11.2%

CC(=O)OC[C@H]1OC(Sc2sc(C(=O)c3ccc(Cl)cc3)c(N)c2-c2nc3ccccc3s2)[C@H](OC(C)=O)[C@@H](OC(C)=O)[C@@H]1OC(C)=O (stereo partly drawn)
inactive: [1] 82.3% | [2] 81% | [3] 50.1% | [4] 92.8% | [5] 88.6% | [6] 83.4% | [8] 97.9% | [9] 68.8% | [10] 94.2% | [11] 104% | [19] 80.4% | [12] 54.7% | [20] 79.4% | [13] 134% | [14] 67.4% | [15] 77.1% | [16] 87.8% | [17] 70.9% | [18] 97%

COc1ccc(-c2conc2-c2ccccc2)cc1
inactive: [1] 17.9% | [2] 53.1% | [4] 30.1% | [5] 20.9% | [6] 20% | [8] 17.8% | [9] 38.8% | [10] 55.3% | [11] 41.6% | [19] 52.7% | [12] 33.2% | [20] 45.2% | [14] 36.5% | [15] 33.5% | [17] 25.7% | [18] 34.4%
active: [3] -12.4% | [13] 6.72% | [16] -14%

O=C(O)C(c1ccccc1)N1C(=O)CSC1=S (stereo not drawn)
inactive: [1] 103% | [2] 106% | [3] 72.8% | [4] 102% | [5] 96.4% | [6] 101% | [8] 97.7% | [9] 97.2% | [10] 99.5% | [11] 102% | [19] 98% | [12] 97% | [20] 94.3% | [13] 95.7% | [14] 102% | [15] 89.3% | [16] 83.9% | [17] 105% | [18] 99.9%

CCN1C(=O)N(CC)C2Nn3c(s/c(=C4\C(=O)Nc5ccccc54)c3=O)=NC21 (stereo not drawn)
inactive: [1] 35.9% | [2] 81.2% | [3] 19.3% | [4] 55.8% | [5] 42.8% | [6] 30.3% | [8] 46.6% | [9] 56.9% | [10] 60% | [11] 61.2% | [19] 83.2% | [12] 49.8% | [20] 54.8% | [13] 13.7% | [14] 53.7% | [15] 37.9% | [17] 35.9% | [18] 59%
active: [16] -2.29%

COc1cccc(-c2nc(-c3ccc(NC(=O)C(C)C)cc3)[nH]c2-c2ccnc(Br)c2)c1
inactive: [2] 23% | [3] 10.5% | [4] 44.6% | [5] 32% | [6] 18.7% | [8] 37.1% | [9] 15.2% | [10] 47% | [11] 22% | [12] 61.7% | [20] 12.1% | [13] 54% | [14] 28.8% | [15] 36.2% | [17] 21.8% | [18] 14.3%
active: [1] 7.17% | [7] 6.14% | [16] 2.23%

CN1CCN(c2ccc(-c3ccc4ncc(C#N)c(Nc5ccc(F)c(Cl)c5)c4c3)cn2)CC1
active: [16] -7.02%
inactive: [1] 13.4% | [2] 36.6% | [3] 64.1% | [4] 74.7% | [5] 57% | [6] 58.5% | [8] 86% | [9] 68.8% | [10] 70.3% | [11] 49.7% | [19] 48.4% | [12] 62.5% | [20] 28.7% | [13] 34.1% | [14] 17.4% | [15] 27.2% | [17] 37.8% | [18] 38.2%

O=C1CCC(C(=O)NCCNCCNC(=O)C2CCC(=O)N2)N1 (stereo not drawn)
inactive: [1] 99.8% | [2] 89.8% | [3] 101% | [4] 98.3% | [5] 97.7% | [6] 78.5% | [8] 99.4% | [9] 96.5% | [10] 112% | [11] 99.8% | [19] 100% | [12] 96.9% | [20] 96.5% | [13] 100% | [14] 112% | [15] 98.8% | [16] 89.9% | [17] 88.7% | [18] 97.2%

Reference: PubChem BioAssay (NCI)
